Compound activity from PubChem BioAssay.
Coupling enz – inhibits coupling enzyme system, counter-screen for aldolase hits. coupling enzyme system counterscreen, AmpLite Red fluorescence. activity change, negative = inhibition, % at 58.2 µM, hits read low. 290,000 tested, 0.67% active. AID 2472; in the data active = activity change below about -30%
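Counterscreen of the coupled detection system alone, without aldolase: glyceraldehyde-3-phosphate coupling enzymes plus AmpLite Red readout. Compounds at 57.5 uM final, 10 min RT preincubation, 20 min RT reaction, fluorescence 525/598 nm.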
G9a block – G9a (human) methyltransferase inhibition; Q96KQ7; G9a H3K9 monomethylation, AlphaScreen, 2 h; Potency, µM (doses to about 102 µM), most hits filed as inhibitors; 350,000 tested, 8.8% active; AID 504332; also: nearly all actives have a fitted effect of over 75% in size
Target sequence (Q96KQ7 913-1193 limits assumed): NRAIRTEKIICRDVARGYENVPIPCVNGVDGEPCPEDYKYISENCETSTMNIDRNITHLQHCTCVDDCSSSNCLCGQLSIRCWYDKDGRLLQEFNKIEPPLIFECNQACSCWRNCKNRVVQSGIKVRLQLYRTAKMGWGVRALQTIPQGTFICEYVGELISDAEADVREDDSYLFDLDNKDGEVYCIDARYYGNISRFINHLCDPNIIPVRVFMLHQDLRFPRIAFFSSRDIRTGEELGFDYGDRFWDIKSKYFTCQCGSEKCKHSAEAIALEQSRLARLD
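Enzyme 20 nM + cpd, 15 min RT; add b-H3K9 pep 500 nM / SAM 20 uM; 2 h RT; anti-H3K9me1 Ab 0.5 ug/mL + SA donor / anti-rabbit acceptor beads 20 ug/mL each, 10 min; AlphaScreen read.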
Tau fibril FP – inhibitors of human tau fibril formation; K18 P301L tau heparin fibrillization, Alexa594 FP, 6 h; 280,000 tested, 0.39% active; P10636; Potency, µM (titrated, usually from 57.7 µM), hits mostly inhibitors; also: nearly all actives have a fitted effect of over 55% in size
Target sequence (P10636 561-689 P618L limits assumed): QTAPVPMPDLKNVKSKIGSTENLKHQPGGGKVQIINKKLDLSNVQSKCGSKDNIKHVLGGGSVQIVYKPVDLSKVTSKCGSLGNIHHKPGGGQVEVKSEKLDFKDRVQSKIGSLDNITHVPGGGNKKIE
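Steps: dispense K18 P301L tau (15 uM plus 0.24 uM Alexa 594 tracer, final) in pH 7 sodium acetate; add compound; add heparin (20 uM final); incubate 6 hr, 37 C; add ThT (30 uM final); after 1 hr ambient, read FP.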
Sfp inh – blocks B. subtilis Sfp PPTase activity; Biochemical Sfp PPTase activity, qHTS; Potency, µM, most hits filed as inhibitors; 310,000 tested, 3.5% active; AID 1490;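 also: the enzyme is Sfp with the accession as filed and its product quenches rhodamine fluorescence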
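Reaction rates are the 30-min fluorescence difference (ex 525, em 598 nm) in wells containing 15 nM Sfp, 5 uM rhodamine-CoA and 12.5 uM BHQ-2-YbbR at pH 7.6 with 10 mM MgCl2.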
Tau ThT inhib – blocks human tau fibril formation measured by thioflavin T; recombinant tau K18 P301L, heparin-induced fibrillization, ThT fluorescence; Potency, µM (top dose mostly 57.4 µM), usual class: inhibitors; 270,000 tested, 2.1% active; also: nearly all actives have a fitted effect of over 55% in size
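Heparin-induced (20 uM) aggregation of recombinant human K18 P301L tau, 15 uM unlabeled with 0.24 uM labeled, pH 7 acetate buffer, 6 hr at 37 C with compound. Fibrils quantified by 30 uM ThT fluorescence after 1 hr ambient incubation.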
Tau fluor cs – counter-screen for tau fibril formation inhibitors. 280,000 tested, 0.93% active. Potency, µM (top dose mostly 57.7 µM). tau K18 P301L (four-repeat tau fragment) Alexa594 fluorescence, heparin fibrillization. AID 1463; also: nearly all actives have a fitted effect of over 55% in size
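Human K18 P301L tau (15 uM unlabeled plus 0.24 uM Alexa 594-labeled, final) in 100 mM sodium acetate pH 7 was mixed with compound and 20 uM heparin and incubated 6 hr at 37 C.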
Each line names hits and unclear results; the compound was inactive in the other large screens; [ ] = remark or other dose. Rows were chosen to be rich in hits. Some 11% of all compounds tested hit in one or more screens of this group. Unless noted, calls follow the shape of the dose curve; as a rule, active = well fitted curve in the direction sought with a large enough effect; inconclusive = small, poorly fitted or top-dose-only effect, or another doubt; inactive = no such curve, though single readings can be large; an effect the other way counts as inactive or inconclusive.

CCCC(=O)C1=C(c2ccccc2)C(C#N)(C#N)C(C#N)=C1N	G9a block 25µM, Tau fibril FP inconclusive, Sfp inh 28µM, Tau ThT inhib 28µM, Tau fluor cs inconclusive
Nc1cc(-c2ccc(Br)cc2)[nH]n1	G9a block inconclusive
CC(=O)NS(=O)(=O)c1ccc(NC(=O)c2ccccn2)cc1	G9a block 50µM
COC(=O)c1cc(N2C(=O)C3C(C2=O)C2(C)C=CC3(C)O2)ccc1Cl (stereo unspecified)	G9a block inconclusive, Sfp inh 7.9µM, Tau ThT inhib inconclusive
C=CCN(CC=C)CCOc1cc(C)ccc1[N+](=O)[O-]	G9a block 10µM
O=C(CSc1nnc(SCc2ccccc2)s1)N/N=C/C=C/c1ccco1	G9a block 13µM, Tau fibril FP inconclusive, Sfp inh 35µM, Tau ThT inhib inconclusive
CCN(Cc1ccncc1)C(=O)CC1C(=O)NCCN1Cc1ccc(F)c(F)c1 (stereo unspecified)	G9a block inconclusive, Sfp inh 79µM
O=C(Nc1cc(C(F)(F)F)ccc1Cl)C(Sc1nnc(-c2cccs2)o1)c1ccccc1 (stereo unspecified)	G9a block 7.1µM, Tau ThT inhib inconclusive, Tau fluor cs inconclusive
Cc1c(NC(=O)c2cccnc2C(=O)O)cccc1C(=O)O	G9a block 8.9µM, Sfp inh inconclusive
C[C@H](CC[C@@H]1OC1(C)C)C1CC[C@H]2[C@@H]3CC=C4C[C@@H](O)CC[C@]4(C)[C@H]3CC[C@]12C (stereo partly specified)	none (no result: Coupling enz)
O=c1c2ccccc2nc2c3ccccc3c(NCc3ccccn3)nn12	G9a block 32µM
O=C(CN1CCC(C(=O)c2ccc(F)cc2)CC1)Nc1ccccc1Cl	none (no result: Tau fibril FP, Tau ThT inhib, Tau fluor cs)
CN(Cc1c(C(=O)N/N=C/c2cccs2)nnn1-c1nonc1N)c1ccccc1	none (no result: Tau fibril FP, Tau ThT inhib, Tau fluor cs)
COc1ccc(S(=O)(=O)N2CCN(CC(=O)Nc3ccc(C)c(F)c3)CC2)cc1	G9a block 45µM
Nc1c(C(=O)OCC2CCCO2)c2nc3ccccc3nc2n1-c1ccc2c(c1)OCCO2 (stereo unspecified)	Coupling enz -36.9, Sfp inh inconclusive, Tau ThT inhib inconclusive
CC(=O)N1CC(C)Sc2ccc(S(=O)(=O)NCc3ccc(Cl)cc3)cc21 (stereo unspecified)	none (no result: Tau fibril FP, Tau ThT inhib, Tau fluor cs)
COc1ccc(/C(O)=C2/C(=O)C(=O)N(c3ncccn3)C2c2ccc(F)cc2)cc1 (stereo unspecified)	none
CC[n+]1c(/C=C/c2cc([N+](=O)[O-])ccc2O)ccc2ccccc21	none (no result: G9a block, Tau fibril FP, Tau ThT inhib, Tau fluor cs)
Cc1cc(OCC(O)CN2CCN(c3ccccn3)CC2)cc(C)c1Cl (stereo unspecified)	G9a block 45µM (no result: Tau fibril FP, Tau ThT inhib, Tau fluor cs)
CN(C)c1ccc(C(C(=O)NCC2CCCO2)N(C(=O)c2snc(C(N)=O)c2N)c2ccc3c(c2)OCO3)cc1 (stereo unspecified)	G9a block 39.8µM (no result: Tau fibril FP, Tau ThT inhib, Tau fluor cs)
C[C@@H](NC(=O)[C@@H]1Cc2ccccc2CN1)C(=O)NC1CCCCC1	G9a block inconclusive (no result: Coupling enz, Tau fibril FP, Tau ThT inhib, Tau fluor cs)
CN(C)c1ccc(C(=O)/C=C/c2ccccc2)cc1	Tau ThT inhib inconclusive
Cc1nc(C)c(C(=O)OCC(=O)Nc2cccc(C)c2C)s1	none (no result: Coupling enz, Tau fibril FP, Sfp inh, Tau ThT inhib, Tau fluor cs)
COc1cccc(NC(=O)CN(C)CC(=O)Nc2ccc(Br)cc2)c1	none
Cc1ccc(N(C)C(=O)c2cc(S(=O)(=O)N3CCOCC3)cn2C)cc1	none (no result: Coupling enz, Sfp inh)
Nc1ccc(N2CCN(c3ncc(C(F)(F)F)cc3Cl)CC2)c(C(F)(F)F)c1	G9a block inconclusive, Tau fibril FP inconclusive, Tau ThT inhib 20µM, Tau fluor cs 10µM[quencher] (no result: Coupling enz, Sfp inh)
O=C(NCc1cccnc1)c1ccc(Cn2c(=S)[nH]c3ccc(Br)cc3c2=O)cc1	Tau fibril FP inconclusive
O=C(CSc1nnnn1C1CCCCC1)Nc1ccccc1N1CCOCC1	G9a block 35µM
Cn1cc(SCC(=O)N2CCN(c3ccccc3)CC2)c2ccccc21	G9a block 39.8µM, Tau ThT inhib inconclusive
Cc1ccc(-n2nnnc2SCC(=O)N2CC(=O)Nc3ccccc32)cc1	none
Cc1cccc(N2CCN(S(=O)(=O)c3ccc(-c4cc(C(F)(F)F)on4)s3)CC2)c1C	Tau fibril FP inconclusive (no result: Coupling enz, Sfp inh)
CCOc1ccc(NC(=O)c2ccc3c(SCC(=O)O)c4c(nc3c2)CCCC4)cc1	Tau ThT inhib inconclusive
CCC(C)(C)n1nnnc1C(c1ccc(C)cc1)N1CCSCC1 (stereo unspecified)	none
Cc1cccc(Nc2nnc(SCC(=O)c3ccc(O)cc3O)s2)c1	G9a block 44.7µM (no result: Tau fibril FP, Tau ThT inhib, Tau fluor cs)
Cc1cccc(OCC(=O)Nc2c(C)ccc3nsnc23)c1C	none (no result: Coupling enz, Sfp inh)
O=C(NC(=S)Nc1ccc(O)cc1)C1CCCC1	none (no result: Coupling enz, Tau fibril FP, Sfp inh, Tau ThT inhib, Tau fluor cs)
CN(Cc1ccc(Cl)cc1)C(=O)COC(=O)CSc1ccc([N+](=O)[O-])cc1	none (no result: Coupling enz, Tau fibril FP, Sfp inh, Tau ThT inhib, Tau fluor cs)
COc1cccc(NC2c3ccccc3C(=O)N2Cc2ccco2)c1 (stereo unspecified)	G9a block 50µM, Sfp inh inconclusive
CCOC(=O)c1c(N)n(-c2ccc(N)cc2)c2nc3ccccc3nc12	Tau ThT inhib inconclusive
Cc1ccc(C)c(S(=O)(=O)N/N=C/c2cccnc2)c1	G9a block inconclusive
CCn1cc(C(=O)NCc2cccnc2)c2cc(OC)c(OC)cc2c1=O	G9a block 11µM
O=C1OCc2ccc(NC(=O)c3ccccc3C(=O)O)cc21	G9a block inconclusive (no result: Coupling enz, Tau fibril FP, Tau ThT inhib, Tau fluor cs)
Cc1ccccc1NC1c2ccccc2C(=O)N1Cc1ccco1 (stereo unspecified)	G9a block 45µM, Sfp inh 28µM, Tau ThT inhib inconclusive
O=C(NCCCN1CCCC1=O)c1cccc(S(=O)(=O)N2CCCCC2)c1	none (no result: Coupling enz, Tau fibril FP, Sfp inh, Tau ThT inhib, Tau fluor cs)
CCc1ccc(N2C(=O)CSC23C(=O)N(Cc2cccc(OC)c2)c2ccccc23)cc1 (stereo unspecified)	none (no result: Coupling enz, Sfp inh)
N#C/C(=C/c1cn(-c2ccccc2)nc1-c1cccc(S(=O)(=O)N2CCCC2)c1)C(=O)NCc1ccco1	G9a block 50µM
CCCCn1c(N)c(N(CCC(C)C)C(=O)CSc2nncn2-c2ccccc2)c(=O)[nH]c1=O	G9a block 7.9µM (no result: Coupling enz, Tau fibril FP, Sfp inh, Tau ThT inhib, Tau fluor cs)
COc1ccc(CCN(C)CC(O)c2ccccc2)cc1OC (stereo unspecified)	G9a block 28.2µM, Sfp inh inconclusive
Cc1ccc(C(=O)CSc2nnc(-c3cccnc3)n2N)cc1	G9a block 32µM
CC(C)n1cc(/C=N/NC(=O)COc2cccc3cccnc23)c2ccccc21	G9a block 45µM, Sfp inh inconclusive, Tau ThT inhib inconclusive
Cc1nc2sc3c(=O)[nH]nnc3c2c(C)c1Br	none (no result: Tau fibril FP, Tau ThT inhib, Tau fluor cs)
Cc1ccc(-c2nc3ncccn3c2NC2CCCCC2)o1	G9a block inconclusive, Sfp inh 45µM
CCc1cccc(OCCCCNCCCOC)c1	G9a block 13µM, Sfp inh inconclusive
